In PubChem BioAssay (NCATS) one finds outcome, Potency and activation data, which are given here for 21 compounds.

Test [1] has as its target Mitogen-activated protein kinase 10 (Mus musculus) (UniProt Q61831). Kind of test: JNK3 AlphaScreen Assay (AID 530; active = well fitted curve in either direction with a large enough effect, not every such curve was filed as active;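 also: kinase came from lysate of stimulated human HepG2 cells; signal reports phosphorylation of biotinylated GST-cJun 1-79 at Ser73 with 10 µM ATP; series mostly up to about 57 µM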). An outline of the steps: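 Activity was read by AlphaScreen after JNK3-containing HepG2 lysate (cytokine pre-activated) phosphorylated biotinylated GST-cJun with 10 uM ATP at room temperature. Phospho-Ser73 cJun antibody with Protein-A acceptor beads provided detection.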

Test [2] deals with 3',5'-cyclic-AMP phosphodiesterase 4B (Homo sapiens) (UniProt Q07343). Kind of test: qHTS Assay for Inhibitors of PDE-IV (AID 607; active = well fitted activation curve with a large enough effect in the main read-out, with a control signal flat, not every such curve was filed as active). An outline of the steps:
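HEK293 ACTOne cells with CNG channel (1000/well), endogenous PDE4; membrane potential dye, compounds up to 22.9 uM final. Fluorescence Ex 535/Em 590; RO 20-1724 (100 uM final) as reference.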

In test [3] the target is Cytochrome P450 3A4 (Homo sapiens) (UniProt P08684). Kind of test: qHTS Assay for Inhibitors and Substrates of Cytochrome P450 3A4 (AID 884). Also: nearly all actives have a fitted effect of over 50% in size. Also: potency is read from the fitted curve at half-maximal effect. An outline of the steps: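 Luminescent readout of luciferin produced by CYP3A4 (20 nM) dealkylation of Luciferin-PPXE, 25 uM (its KM). NADPH-driven reaction ran 60 min at RT after 10 min compound preincubation; data scaled to 57 uM ketoconazole as 100% inhibition.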

A short description of test [4]: Confirmation and Secondary Assay for Modulators of Hemoglobin Beta Chain Splicing at IVS2 654 locus (AID 910).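 Also: HeLa cells stably carrying EGFP split by mutant beta-globin IVS2-654 intron.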 In outline:
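HeLa cells stably expressing EGFP interrupted by β-globin IVS2-654 intron, seeded overnight in Opti-MEM/2% FCS, then treated 2 days at 37 °C. Restored splicing read as total peak GFP intensity per well by laser scanning cytometry (488 nm excitation, 500–520 nm emission); 500 nM antisense PNA as control.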

Test [5] in a line: Confirmation and Secondary Assay for Modulators of Hemoglobin Beta Chain Splicing at IVS2 705 locus (AID 930).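 Also: HeLa cells stably expressing the EGFP-705 splicing reporter; GFP fluorescence per well restored by corrected splicing of the IVS2-705 intron in EGFP; series mostly up to about 46 µM.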 In outline: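 HeLa IVS2-705 EGFP reporter cells, 500/well, compound 2 d at 37C; correct splicing yields fluorescent EGFP. Control: 500 nM antisense PNA. Read-out: total peak GFP intensity.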
For test [6], the target named is Ubiquitin carboxyl-terminal hydrolase 1 (Homo sapiens) (UniProt O94782). In words: Inhibitors of USP1/UAF1: Pilot qHTS (AID 504865). Also: nearly all actives have a fitted effect of over 35% in size. Also: potency is read from the fitted curve at half-maximal effect. In outline:
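USP1/UAF1 complex at 1 nM preincubated 15 min at room temperature with compound, then Ub-Rho substrate added at 150 nM final. Fluorescence (480/540 nm) read kinetically in 50 mM HEPES pH 7.8, 0.5 mM EDTA, 1 mM TCEP, 0.1 mg/ml BSA, 0.01% Tween-20.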

The target in test [7] is Cytochrome P450 3A4 (Homo sapiens) (UniProt P08684). Kind of test: qHTS Assay for Activators of Cytochrome P450 3A4 (AID 885). Also: nearly all actives have a fitted effect of over 65% in size. In outline: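 Human CYP3A4 dealkylates Luciferin-PPXE to luciferin, which luciferase detection converts to light. Substrate was at its KM (25uM), buffer 200mM KPO4, reaction 60 min at RT.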
Test [8] deals with Bile acid receptor (Homo sapiens) (UniProt Q96RI1). Kind of test: qHTS assay for small molecule agonists of farnesoid X receptor signaling (AID 588527; calls by dose curve; also: series mostly up to about 77 µM). The note with it: HEK293T FXR-UAS-bla, beta-lactamase ratio, 16 h; activation: hits give high values. In outline: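 FXR-UAS-bla HEK293T cells (10% dialyzed FBS) preincubated 5-7 h at 37 C, then compounds at up to 92 uM for 16 h at 37 C. CCF4 beta-lactamase read-out after 2 h RT. Normalized to chenodeoxycholic acid (100 uM) and DMSO; Hill fit gave EC50 and efficacy.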

Each structure is given as a SMILES string. Values without a mark were called inactive. Results filed as inconclusive are left out. Where a call stands in place of a potency, no number is given. The source made the active and inactive calls. Unless noted, calls follow the shape of the dose curve; as a rule, active = well fitted curve in the direction sought with a large enough effect; inconclusive = small, poorly fitted or top-dose-only effect, or another doubt; inactive = no such curve, though single readings can be large; an effect the other way counts as inactive or inconclusive.

3',5'-cyclic-AMP phosphodiesterase 4B (Homo sapiens), sequence (Q07343 whole entry, looked up): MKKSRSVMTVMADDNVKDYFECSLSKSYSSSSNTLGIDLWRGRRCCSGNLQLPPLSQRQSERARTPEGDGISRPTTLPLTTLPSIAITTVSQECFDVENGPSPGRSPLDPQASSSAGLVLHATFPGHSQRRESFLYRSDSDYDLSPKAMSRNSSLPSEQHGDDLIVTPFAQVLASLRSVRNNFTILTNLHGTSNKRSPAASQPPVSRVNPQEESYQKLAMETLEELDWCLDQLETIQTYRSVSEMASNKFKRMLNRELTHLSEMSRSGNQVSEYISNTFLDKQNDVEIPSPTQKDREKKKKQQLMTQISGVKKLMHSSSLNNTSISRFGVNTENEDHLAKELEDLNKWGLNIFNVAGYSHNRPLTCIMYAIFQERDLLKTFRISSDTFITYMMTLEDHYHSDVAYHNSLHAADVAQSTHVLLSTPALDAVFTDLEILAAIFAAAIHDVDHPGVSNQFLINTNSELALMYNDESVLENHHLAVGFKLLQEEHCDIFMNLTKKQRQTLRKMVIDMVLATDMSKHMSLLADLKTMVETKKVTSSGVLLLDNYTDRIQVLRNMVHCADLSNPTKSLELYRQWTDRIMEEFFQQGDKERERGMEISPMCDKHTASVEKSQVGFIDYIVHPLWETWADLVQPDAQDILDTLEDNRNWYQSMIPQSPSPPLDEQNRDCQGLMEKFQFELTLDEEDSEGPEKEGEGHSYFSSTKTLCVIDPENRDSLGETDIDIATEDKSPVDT
Cytochrome P450 3A4 (Homo sapiens), sequence (P08684 whole entry, looked up): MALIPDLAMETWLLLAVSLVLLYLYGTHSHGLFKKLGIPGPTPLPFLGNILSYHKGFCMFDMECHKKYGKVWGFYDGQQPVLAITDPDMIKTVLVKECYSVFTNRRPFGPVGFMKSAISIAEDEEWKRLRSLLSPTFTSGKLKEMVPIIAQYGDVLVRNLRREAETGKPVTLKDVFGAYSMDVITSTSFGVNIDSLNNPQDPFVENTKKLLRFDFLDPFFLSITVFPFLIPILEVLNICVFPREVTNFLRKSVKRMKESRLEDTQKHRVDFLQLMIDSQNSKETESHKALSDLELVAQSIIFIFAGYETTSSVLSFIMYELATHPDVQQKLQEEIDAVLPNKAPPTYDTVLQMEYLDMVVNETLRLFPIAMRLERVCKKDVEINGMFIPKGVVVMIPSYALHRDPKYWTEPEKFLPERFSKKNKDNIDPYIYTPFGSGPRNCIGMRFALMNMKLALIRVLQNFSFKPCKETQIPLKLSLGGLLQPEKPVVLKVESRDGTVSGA
Ubiquitin carboxyl-terminal hydrolase 1 (Homo sapiens), sequence (O94782 whole entry, looked up): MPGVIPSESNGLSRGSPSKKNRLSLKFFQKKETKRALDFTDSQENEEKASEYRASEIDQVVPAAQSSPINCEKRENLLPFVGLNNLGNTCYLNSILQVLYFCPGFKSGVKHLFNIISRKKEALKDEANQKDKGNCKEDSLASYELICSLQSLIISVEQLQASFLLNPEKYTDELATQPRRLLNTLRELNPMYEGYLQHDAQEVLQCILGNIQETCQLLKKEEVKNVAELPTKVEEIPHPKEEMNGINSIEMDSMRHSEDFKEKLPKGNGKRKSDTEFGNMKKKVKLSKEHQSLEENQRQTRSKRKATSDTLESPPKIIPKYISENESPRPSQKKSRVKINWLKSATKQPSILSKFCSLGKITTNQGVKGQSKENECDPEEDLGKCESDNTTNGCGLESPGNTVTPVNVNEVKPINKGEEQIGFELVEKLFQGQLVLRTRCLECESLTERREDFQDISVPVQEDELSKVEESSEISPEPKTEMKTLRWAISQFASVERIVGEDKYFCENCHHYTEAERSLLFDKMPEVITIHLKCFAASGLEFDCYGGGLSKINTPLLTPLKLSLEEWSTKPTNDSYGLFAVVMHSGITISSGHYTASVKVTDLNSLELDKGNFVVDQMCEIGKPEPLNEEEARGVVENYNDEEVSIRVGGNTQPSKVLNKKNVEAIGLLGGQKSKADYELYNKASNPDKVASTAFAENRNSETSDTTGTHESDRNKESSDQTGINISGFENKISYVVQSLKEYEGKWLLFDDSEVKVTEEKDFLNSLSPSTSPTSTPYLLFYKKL
Bile acid receptor (Homo sapiens), sequence (Q96RI1 whole entry, looked up): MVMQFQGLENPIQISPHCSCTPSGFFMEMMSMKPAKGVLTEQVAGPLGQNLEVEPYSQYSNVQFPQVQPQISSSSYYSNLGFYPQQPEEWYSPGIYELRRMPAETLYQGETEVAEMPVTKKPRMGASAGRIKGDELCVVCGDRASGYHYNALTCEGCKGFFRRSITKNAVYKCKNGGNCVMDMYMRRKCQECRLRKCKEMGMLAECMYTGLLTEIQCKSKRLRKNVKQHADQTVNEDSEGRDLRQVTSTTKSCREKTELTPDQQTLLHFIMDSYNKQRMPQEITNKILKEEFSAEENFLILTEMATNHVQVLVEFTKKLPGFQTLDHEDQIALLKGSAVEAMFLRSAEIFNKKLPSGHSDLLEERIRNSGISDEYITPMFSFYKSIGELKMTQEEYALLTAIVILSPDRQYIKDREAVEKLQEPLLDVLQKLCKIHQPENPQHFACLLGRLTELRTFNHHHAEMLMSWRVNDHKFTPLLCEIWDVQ

For `COC(=O)[C@@]1(Cc2ccccc2)[C@H]2c3cc(C(=O)N(C)C)n(C)c3C[C@H]2CN1C(=O)c1ccccc1`, the result in test [1] and in test [2] was inactive.
Regarding `OCC1OC(n2cnc3cc(Cl)c(Cl)cc32)C(O)C1O` (centres undefined), the Potency entry in test [3], in test [4] and in test [6] was “inactive” in each case. In addition, the compound was classed as inactive in test [5].
`CC1CC(Cl)CCC1C(=O)OC(C)(C)C` (centres undefined): the Potency result in test [3], in test [4] and in test [6] was “inactive” throughout. The compound was classed as inactive in test [5].
As for `O=P(N[C@@H](c1ccccc1)[C@@H]1C[C@H]1CO)(c1ccccc1)c1ccccc1`, the outcome in test [1] was inactive. Besides, the Potency entry in test [7] is “inactive”.
`CCN1C[C@@]2(COC)[C@H](O)C[C@H](OC)[C@@]34[C@@H]5C[C@@]6(O)[C@H](OC(=O)c7ccccc7)[C@H]5[C@@](OC(C)=O)([C@H]([C@@H](OC)[C@H]23)[C@H]14)[C@H](O)[C@@H]6OC`: the compound was classed as inactive in test [1].
Regarding `COc1ccc(CC2NC[C@H](O)[C@H]2OC(C)=O)cc1` (some centres undefined), the Potency entry in test [3], in test [4] and in test [6] was “inactive” throughout. Besides, the outcome in test [5] was inactive.
With `C=C[C@@H]1C[C@@]1(C)[C@@H](NP(=O)(c1ccccc1)c1ccccc1)c1ccccc1`, the compound was classed as inactive in test [1]. The Potency in test [3] was 10 µM (active). Further, the Potency result in test [7] was “inactive”.
In the case of `CNNC`, the Potency entry in test [7], in test [4] and in test [6] was “inactive” in each case. For the same compound, the compound was called inactive in test [5].
As for `COC(=O)[C@@H]1C[C@@]1(C)[C@@H](NP(=O)(c1ccccc1)c1ccccc1)c1ccccc1`, the result in test [1] was inactive. Further, in test [3], the Potency was 7.94 µM (active). Moreover, in test [7], the Potency result is “inactive”.
Turning to `C[C@@]1([C@@H](NP(=O)(c2ccccc2)c2ccccc2)c2ccccc2)C[C@H]1CCO`, in test [1], the outcome was inactive. For the same compound, in test [3], the Potency was 7.94 µM (active). Further, the Potency result in test [7] is “inactive”.
As for `NCC(N)C(=O)c1ccccc1` (centres undefined), the Potency result in test [3], in test [4] and in test [6] was “inactive” throughout. In addition, the result in test [5] was inactive.
For the compound `CC[C@H](CO)NC(=O)[C@H]1C=C2c3cccc4[nH]cc(c34)C[C@H]2N(C)C1`, the compound was called inactive in test [1] and in test [2].
For the compound `CC1N(P(=O)(c2ccccc2)c2ccccc2)CC(O)(c2ccccc2)CC12CC2` (centres undefined), the result in test [1] was inactive.
Regarding `CC(=O)OCC1=C(C(=O)O)N2C(=O)C(NC(=O)CCCC(N)C(=O)O)C2SC1` (centres undefined), the Potency entry in test [3], in test [4] and in test [6] was “inactive” throughout. Further, the call in test [5] was inactive.
As to `O=C1C[C@@H]2OCC=C3CN4CC[C@]56c7ccccc7N1[C@H]5[C@@H]2[C@H]3C[C@@H]46`, the result in test [1] and in test [2] was inactive.
As for `C=C(C)c1ccccc1`, in test [1], the outcome was inactive. The Potency result in test [3] was “inactive”. Further, in test [8], the activation is -3.16%.
Consider `COC(=O)[C@@H]1C[C@@H]1[C@@H](NP(=O)(c1ccccc1)c1ccccc1)c1ccccc1`, for which the result in test [1] and in test [2] was inactive.
For `COc1c2c(c(CC=C(C)C)c3oc(=O)c(-c4ccc(O)cc4)c(O)c13)OC(C)(C)C=C2`, the Potency result in test [7] and in test [4] was “inactive” throughout. Also, the call in test [5] was inactive. Further, the Potency in test [6] was 79.4 µM (active).
Consider `CCC1C2CC3C4N(C)c5ccccc5[C@]45CC(C2C5O)N3C1O` (some centres undefined), for which the Potency result in test [3], in test [4] and in test [6] was “inactive” each time. Also, the outcome in test [5] was inactive.
As to `COC(=O)[C@@]1(Cc2ccccc2)[C@H]2c3cc(C(=O)N(C)C)[nH]c3C[C@H]2CN1C(=O)c1ccccc1`, the outcome in test [1] and in test [2] was inactive.
Regarding `COC(=O)[C@]1(C)C[C@H]1[C@H](NP(=O)(c1ccccc1)c1ccccc1)c1ccccc1`, in test [1], the outcome was inactive.
